SMILES strings stand for the structures. Whole data set: some 13,000 compounds, median “IFI” near 4, cut for the highest 2% near 17. The full list was thinned out, with the highest values kept by preference.

This assay can be described thus: GSK_TCMDC: Inhibition Frequency Index (IFI). The number of non-kinase HTS assays where a compound showed > 50 % inhibition, expressed as a percentage of the number of such assays in which the compound was tested. The class given is functional.
Consider `CN1CCCN(c2ccnc3cc4c(cc23)N(C(=O)c2ccc(Cl)cc2Cl)CC4)CC1`, for which the IFI is 0.72%.

In turn, `Cc1ccc2[nH]c(NC#N)nc2c1` returned an IFI of 0%.

In turn, `CCCOc1ccc2ccccc2c1CNCCCCCCNCc1c(OCCC)ccc2ccccc12` showed an IFI of 17.6%.

In turn, `O=C(Nc1ccc(Cl)cc1)Nc1cccc(-c2cccc(-c3nc4cc(C(F)(F)F)ccc4[nH]3)c2)c1` registered an IFI of 9%.

For `Cc1cccc(C(O)CNc2ccnc(Nc3cccc(-c4csc(C)n4)c3)n2)c1` (stereo not drawn), the IFI worked out at 13.6%.

Regarding `COc1cc2nc(N3CCC(CNC(=O)c4ccc(-c5ccc(C#N)cc5C)cc4)CC3)nc(N)c2cc1OC`, the IFI was determined as 6.31%.

As to `O=C(NCCCCN1CCC(c2ccc3ccccc3c2O)CC1)c1ccc(-c2ccc(Cl)cc2)cc1`, the IFI turned out to be 15.1%.

For the molecule `O=C(Nc1cc(C(F)(F)F)cc(C(F)(F)F)c1)Nc1ccc(Cl)c(Cl)c1`, the IFI came to 19.1%.

`Cc1ccc(NC(=O)c2cccc(C#N)c2)cc1-c1ccc(C(=O)Nc2ccncc2)cc1` showed an IFI of 24.6%.

For the molecule `Cc1[nH]c(C)c(-c2ccc(-c3ccc(Cl)cc3)nc2)c(=O)c1Cl`, the IFI was 0.92%.

Regarding `CC(CN(C)C)C(=O)Nc1cccc(-c2ccc(-c3nc4cc(C(F)(F)F)ccc4[nH]3)cc2)c1` (stereo not drawn), the IFI was 6.31%.

Turning to `Cc1cccc2nc(-c3ccc(-c4ccc(CN5CCCC(N)C5)cc4)cc3)[nH]c12` (stereo not drawn), the IFI worked out at 4.23%.

In the case of `CN(C)C(CNC(=O)c1cc(-c2ccncc2)c(-c2ccc(NC(=O)Nc3cccc(Cl)c3)cc2)o1)c1ccccc1` (stereo not drawn), the IFI came to 8.11%.

`N#Cc1cccc(CN2CCCN(Cc3ccc(C(=O)Nc4ccc(Cl)cc4)cc3)CC2)c1` showed an IFI of 7.87%.

Molecule `Fc1ccc2[nH]c3c(NCCCN4CCOCC4)ncnc3c2c1` came in with an IFI of 0%.

Molecule `COc1cc2nc(NCCn3cccn3)nc(NCCc3ccccc3)c2cc1OC` came in with an IFI of 4.23%.

`O=C(NC1CC1)c1cnc(N2CCC(Cc3ccccc3)CC2)c(Cl)c1` yielded an IFI of 9.52%.

With `O=c1[nH]ccc2nc(N[C@@H]3CCNC3)nc(Nc3ccc4c(c3)S(=O)(=O)CC4)c12`, the IFI came out at 0%.

Molecule `CCc1cn(CCc2ccccc2)c2ccc(C(=O)N[C@@H](Cc3ccccc3)[C@H](O)CNC(C)(C)CCCC(C)C)cc12` had an IFI of 8.7%.

`COc1cc2nc(SCCCC#N)n(C3CCCCCC3)c(=N)c2cc1OC` displayed an IFI of 3.6%.

Molecule `CC(C)N1CCN(C(CN2CCN(CCCOc3cccc(-c4ccccc4)c3)CC2)c2ccc(F)cc2)CC1` (stereo not drawn) displayed an IFI of 16%.

For the molecule `ON=C1c2cc(OCCN3CCCCC3)c(Cl)cc2-c2cc(Cl)c(OCCN3CCCCC3)cc21`, the IFI stood at 9.42%.

The molecule `COc1ccc(CCN(C)CCOc2ccc(NC(=O)c3cccc4cc5ccccc5nc34)cc2)cc1OC` gave an IFI of 6.67%.

In turn, `COc1cc2nc(NCCc3cccc(Cl)c3)nc(NCc3ccccc3)c2cc1OC` displayed an IFI of 17.1%.

On to `Cc1cc(N[C@@H](Cc2ccccc2)C(=O)NC2CCCC2)nc(NCC2CCCCC2)n1`, for which the IFI came to 26.2%.

On to `CN(CCCCN)Cc1ccc(-c2ccc(Cl)cc2)cc1`, for which the IFI was found to be 4.44%.

For `Cc1cc(N2CCCC2)nc(Nc2ccc(NC(=O)COc3ccccc3)cc2)n1`, the IFI came out at 22.2%.

On to `COc1ccc(CNC(=O)c2cnc3c(O)cccc3c2Nc2cccc(NC(=O)c3ccc(Cl)c(Cl)c3)c2)cc1`, for which the IFI was 7.81%.

For `CCCCNc1nc(NCCCC)c2c(C)c(Cc3ccccc3)c(NCCCC)nc2n1`, the IFI turned out to be 16.1%.

For `O=C(Nc1ccc([N+](=O)[O-])cc1Cl)c1cc2ccccc2cc1O`, the IFI stood at 12.8%.

With `COc1ccc(C(=O)NC(Nc2ccc([N+](=O)[O-])cc2)C(Cl)(Cl)Cl)cc1` (stereo not drawn), the IFI amounted to 13.4%.

Molecule `COc1ccc(OCCCON2C(=N)N=C(N)NC2(C)C)cc1` had an IFI of 2.88%.

On to `Oc1ccc(CCNc2nc(NCCCOc3ccccc3-c3cccnc3)nc(N3CCNCC3)n2)cc1`, for which the IFI came to 6.9%.

With `CCOc1cc(C(=O)NC2CCN(Cc3ccccc3)C2)ccc1-c1nc2cc(Cl)ccc2[nH]1` (stereo not drawn), the IFI came to 2.14%.

As to `CCC(=O)Nc1ccc(Nc2nc(C)cc(N3CCCC3)n2)cc1`, the IFI is 7.84%.

Molecule `Cc1cc(N)c2cc(NC(=O)c3ccc4ccccc4c3)ccc2n1` gave an IFI of 6.08%.

`COc1cc(NC(=O)c2sc(-c3ccc(Cl)cc3)cc2NC(=O)c2cccnc2)ccc1OCCN1CCCC1` gave an IFI of 7.19%.

In turn, `Cc1ccccc1C1CCN(C2CCC(NC(=O)/C=C/c3ccc4c(c3)OC(F)(F)O4)CC2)CC1` (stereo not drawn) had an IFI of 17.2%.

As to `N=C(NCCc1c[nH]c2ccccc12)NCc1ccccc1Cl`, the IFI was 4.32%.

`O=C(Nc1ccc(-c2oc(C(=O)NCCc3cccc(Cl)c3)cc2-c2ccncc2)cc1)Nc1cccc(Cl)c1` yielded an IFI of 2.78%.

For the molecule `COc1ccccc1CCNc1nc(C)cc(N[C@@H](Cc2ccccc2)C(=O)NCCCOC(C)C)n1`, the IFI came out at 0%.

`COC(=O)C(=C(C)C)N1C(=O)[C@@H](NC(=O)OCc2ccccc2)[C@H]1SS[C@@H]1[C@H](NC(=O)OCc2ccccc2)C(=O)N1C(C(=O)OC)=C(C)C` yielded an IFI of 4.41%.

`CCn1c(-c2nonc2N)nc2c(-c3cccc(NC(=O)NC45CC6CC(CC(C6)C4)C5)c3)ncc(OCCCN)c21`: the IFI amounted to 16.7%.

For the molecule `NC(=O)c1cccc(C(=O)Nc2ccc(-c3cccc(-c4nc5cc(F)ccc5[nH]4)c3)cc2)c1`, the IFI came to 1.74%.

Regarding `COc1ccc(Cl)cc1C(=O)Nc1ccc(-c2nc3ccccc3[nH]2)cc1`, the IFI amounted to 6.52%.

For `C[C@@H]1CC[C@H](NC(=O)[C@H](CC2CCCC2)NC(=O)N2CCNCC2)C(=O)CN1S(=O)(=O)c1ccccn1`, the IFI came out at 5.93%.

`Cc1ccc(/C=C/C(=O)NC2CCC(N3CCC(c4ccccc4C)CC3)CC2)cc1C` (stereo not drawn) showed an IFI of 15%.

`Cc1cc(F)ccc1N(c1nc(-c2cc(Cl)ccc2Cl)cs1)C1CCNC1` (stereo not drawn) showed an IFI of 21.4%.

`CCCCN(CCCC)CCCCNc1c2ccc(Cl)cc2nc2ccc(OC)cc12` gave an IFI of 6.87%.

For `NOCCCCOc1ccc(Cl)cc1`, the IFI is 0%.

Molecule `COc1c(C2CCN(CCN3CCC(CNC(=O)c4ccc(-c5ccc(C#N)cc5)cc4)CC3)CC2)ccc2c1CCCC2` yielded an IFI of 16.2%.

For the molecule `Cn1cc(-c2ccnc3[nH]c(-c4cccc(CNC5CCC(O)CC5)c4)cc23)cn1` (stereo not drawn), the IFI was 8.11%.

Molecule `CC(C)(C)N1CCC(N(Cc2ccc(-c3ccc(C(F)(F)F)cc3)cc2)C(=O)Cn2c(CCc3cccc(F)c3F)nc(=O)c3cccnc32)CC1` had an IFI of 16.7%.

Molecule `Oc1ccc(CCNc2nc(NCCCOc3ccccc3-c3ccc(F)cc3)nc(N3CCNCC3)n2)cc1` gave an IFI of 13.8%.

As for `C[C@H](Cc1ccc(OCCCCCCOc2ccc(C[C@@H](C)NC[C@H](O)c3cccc(Cl)c3)cc2)cc1)NC[C@H](O)c1cccc(Cl)c1`, the IFI was found to be 16.9%.

For the molecule `C=CCOC(=O)N1CCC(CNCc2cccc(-c3ccc(-c4nc5ccccc5[nH]4)s3)c2)C1` (stereo not drawn), the IFI came to 6.73%.

On to `COc1ccc(CC2(c3ccc(F)cc3)N=C(N)N(CCCc3ccccc3)C2=O)cc1` (stereo not drawn), for which the IFI stood at 16.7%.

In turn, `Cc1cc(C)c(CON2C(=N)N=C(N)NC2(C)C)cc1C` gave an IFI of 3.57%.

For the molecule `O=C(Cc1cccc(O)c1)Nc1ccc(-c2cccc(-c3nc4cc(C(F)(F)F)ccc4[nH]3)c2)cc1`, the IFI is 8.93%.

For `O=C(CCC1CCCCC1)NCCNc1cccc2ccccc12`, the IFI is 1.47%.

Consider `COc1ccc(-c2cnc3ccc(NCCCO)nn23)cc1OC`, for which the IFI was determined as 6.77%.

For the molecule `CSc1ccc(CN2CCC(NC(=O)c3ccc(-c4cccc(C(F)(F)F)c4)s3)CC2)cc1`, the IFI stood at 15.2%.

On to `CC(NCCc1cccc(Cl)c1)C(O)c1ccc(OCCCCCCOc2ccc(C(O)C(C)NCCc3cccc(Cl)c3)cc2)cc1` (stereo not drawn), for which the IFI was found to be 13%.

In turn, `CS(=O)(=O)CCNCc1nc(-c2ccc3c(Nc4ccc(Cl)cc4F)ccnc3c2)cs1` had an IFI of 7.69%.

On to `N=C(Nc1cccc(Cc2ccccc2)n1)Nc1ncccn1`, for which the IFI was found to be 17.2%.

Take `CN(Cc1cccc(F)c1)C1CCN(c2cc(NC(=O)c3cccc(F)c3)ccn2)CC1`: the IFI amounted to 0%.

Molecule `CN1CCN(Cc2cccc(Nc3nccc(Nc4ccc(Oc5ccccc5)cc4)n3)c2)CC1` displayed an IFI of 3.01%.

`Cc1cc(N[C@@H](Cc2ccccc2)C(=O)NCCc2ccccc2)nc(NCC2CCCCC2)n1` returned an IFI of 11.4%.

Regarding `Cc1c(Cl)cccc1N=C(S)NN=Cc1ccccn1`, the IFI is 6.3%.

In turn, `CCCCCCN1CCCN(Cc2ccc(C(=O)Nc3ccc(C(C)C)cc3)cc2)CC1` showed an IFI of 19.7%.

Molecule `Cc1cc(NCCC(=O)NCCc2ccccc2)nc(NCCc2ccc(F)cc2)n1` yielded an IFI of 4.55%.

Molecule `COc1ccc(-c2nccc(NC(=N)NCc3ccccc3)n2)cc1` gave an IFI of 10.7%.

Consider `CC(C)C[C@H](NC(=O)c1cc2ccccc2s1)C(=O)N[C@H]1CCN(Cc2ccc(OC3CCN(C)C3)c(Cl)c2)C1` (stereo partly drawn), for which the IFI was 6.67%.

Molecule `NS(=O)(=O)c1cccc(-c2ccc3ncc(N4CCOCC4)nc3c2)c1` returned an IFI of 3.7%.

In the case of `CC(C)(C)c1cc(Cl)cc(C(=O)Nc2cc([N+](=O)[O-])ccc2Cl)c1O`, the IFI came out at 13.7%.

`CCN(CC)CCNC(=O)c1ccc(NC(=O)c2oc3c(Cl)cccc3c2C)cc1` showed an IFI of 4.76%.

As for `CC1(C)NC(N)=NC(=N)N1OCCOc1ccc(Cc2ccccc2)cc1`, the IFI is 4.41%.

`Cc1ccc(NC(=O)Nc2cccc(Cl)c2)cc1-c1ccc(C(=O)Nc2ccncc2)cc1` gave an IFI of 25.4%.

Consider `COc1cc(CN/C(=N/c2ccc(-c3ccccc3)cc2)Nc2ccc(C#N)cc2O)cc(OC)c1`, for which the IFI turned out to be 1.46%.

With `CCN(CC)CCCC(C)N=c1cc(C=Cc2ccc([N+](=O)[O-])cc2)[nH]c2ccc(OC)cc12` (stereo not drawn), the IFI stood at 1.65%.

Molecule `CC(=O)Nc1cc(C(=O)Nc2cccc(-c3cccc(-c4nc5cccc(C)c5[nH]4)c3)c2)ccc1C` showed an IFI of 5.88%.

`CCCCCOc1ccc(C(=NC)N(CCCCC)CCCCC)c2ccccc12` registered an IFI of 25.2%.

Molecule `Cc1ccc(NC(=O)Nc2ccc(Cl)c(C(F)(F)F)c2)cc1-c1ccc(C(=O)Nc2ccncc2)cc1` displayed an IFI of 18.3%.

In the case of `Nc1ncc(-c2ccc(NC(=O)Nc3cc(C(F)(F)F)ccc3F)cc2)c(N)n1`, the IFI was 0%.

Consider `Cc1cc(NCCC(=O)NCCOc2ccccc2)nc(NCCOc2ccccc2)n1`, for which the IFI is 4.88%.

As for `CCOC(=O)c1ccc(NC(=O)N(Cc2ccc(-c3ccc(CN4CCNCC4)cc3)cc2)C2CCN(Cc3ccccc3)CC2)cc1`, the IFI amounted to 7.64%.

On to `CN1CCN(CCCN(Cc2cccc(-c3ccc(CNCCc4ccccc4)cc3)c2)C(=O)c2cccs2)CC1`, for which the IFI is 11.3%.

In turn, `COc1ccc2ccccc2c1CCCCN1CCN(CC(c2ccc(F)cc2)N2CCN(C(C)C)CC2)CC1` (stereo not drawn) had an IFI of 14.7%.

The values above are taken from ChEMBL document CHEMBL1157539, “Thousands of chemical starting points for antimalarial lead identification” (Nature, 2010).
